The values below come from PubChem BioAssay AID1508602 (The Scripps Research Institute Molecular Screening Center, 2020).

Hit rate of the full screen: of about 650,000 compounds, about 6,800 (1%) were called active. For the sample, actives were picked, then their nearest neighbours and some compounds at random. A number with no mark means an inactive call. Cut-off read from the data, not from the text of the source: active = activation above about 4.9%; inactive = the rest.

The target in the test is G-protein coupled receptor 151 (Homo sapiens) (UniProt Q8TDV0). Briefly: activators of human GPR151, primary screen, cell-based, PathHunter beta-arrestin, luminescence (AID 1508602).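 Note: 0% = median of compound wells and 100% = cells with positive control.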 As to conditions: PathHunter beta-arrestin GPR151 cells, at 11.2 µM, hits give high values.
Sequence of G-protein coupled receptor 151 (Homo sapiens) (Q8TDV0 whole entry, looked up): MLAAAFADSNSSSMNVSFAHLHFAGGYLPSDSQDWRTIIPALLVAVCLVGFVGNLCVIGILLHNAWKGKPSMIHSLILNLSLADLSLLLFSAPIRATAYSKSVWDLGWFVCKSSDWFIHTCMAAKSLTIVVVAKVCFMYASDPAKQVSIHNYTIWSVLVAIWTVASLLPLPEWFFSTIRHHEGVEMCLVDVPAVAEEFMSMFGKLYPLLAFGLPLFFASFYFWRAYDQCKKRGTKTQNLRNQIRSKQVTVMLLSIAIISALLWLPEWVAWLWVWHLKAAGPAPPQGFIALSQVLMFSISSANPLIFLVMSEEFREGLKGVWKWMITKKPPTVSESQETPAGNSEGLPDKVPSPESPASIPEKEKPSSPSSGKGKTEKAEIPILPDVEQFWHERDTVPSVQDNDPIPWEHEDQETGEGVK
In the case of `OCCNc1ncnc2nc(-c3ccccc3)[nH]c12`, the activation is 0.187%.

For the molecule `CCSc1nc2sccn2c(=O)c1C(=O)NC(Cc1ccccn1)C(F)(F)F` (stereo not drawn), the activation was 4.95% (active).

Turning to `COc1ccc(OC)c(NC(=O)Cn2c(=O)n(Cc3ccccc3)c(=O)c3ccccc32)c1`, the activation is -0.558%.

As to `Cc1ccc(-c2cnn3ccc(NCc4cccnc4)nc23)cc1C`, the activation is -1.12%.

For `COc1cccc(/C=N/N=C2/NC(=O)CS2)c1O`, the activation is -1.32%.

As to `CC/C(=N\N=C1/NC(=O)C(CC(=O)O)S1)c1ccc(C)cc1` (stereo not drawn), the activation is -1.1%.

Turning to `COc1ccc(NC(=O)CCN2CCN(C=O)CC2)cc1`, the activation was -1.28%.

On to `CN(C)CC(C)(O)c1ccc2c(c1)CN(C(=O)c1cc(-c3ccsc3)n[nH]1)CCO2` (stereo not drawn), for which the activation was -0.659%.

For `CSCCC(NC(C)=O)C(=O)OCC(=O)Nc1nnc(C(C)C)s1` (stereo not drawn), the activation was -1.34%.

Regarding `Cc1ccc(N2C(=O)NC(NC(=O)c3cccs3)(C(F)(F)F)C2=O)cc1` (stereo not drawn), the activation is 1.1%.

As to `COc1ccc(-c2csc3ncc(C(=O)N(C)C(C)C)c(=O)n23)cc1`, the activation is 1.24%.

Take `CN(C)c1cccc(Nc2nc3ccc(C(=O)Nc4ccc(N5CCOCC5)cc4)cc3s2)c1`: the activation was -1.45%.

Consider `O=C(O)c1cc([N+](=O)[O-])c(NCc2ccccc2)c([N+](=O)[O-])c1`, for which the activation was 0.643%.

As to `COc1cccc(NC(=O)CN(C)S(=O)(=O)c2ccc3c(c2)SCC(=O)N3)c1`, the activation is 5.58% (active).

Turning to `O=c1sc2sc(=S)sc2s1`, the activation is -0.693%.

For `Cc1ccc(CNC(=O)CN2C(=O)C3C4C=CC(C4)C3C2=O)o1` (stereo not drawn), the activation was 0.668%.

As to `O=C(NCC1OCCCN1S(=O)(=O)c1ccccc1)C(=O)NC1CC1` (stereo not drawn), the activation was 0.198%.

Turning to `COc1cc([N+](=O)[O-])ccc1NC(=O)C1CCCC1`, the activation is 0.251%.

For `NC(=O)C1CCN(C(=O)c2ccc(-c3ccccc3)cc2)CC1`, the activation is 5.25% (active).

Consider `COCCOC(=O)C1=C(C)Nc2ccccc2S1`, for which the activation was 1.48%.

`O=C1CC(Cc2ccccc2)C(=O)N1c1ccc(Cl)cc1` (stereo not drawn): the activation is 0.299%.

For `CCN(CC)S(=O)(=O)c1ccc(C)c(NS(=O)(=O)c2cccc(C#N)c2)c1`, the activation was 5.51% (active).

Consider `Cc1cccc(CNc2nc3nc(C)cc(C)n3n2)c1`, for which the activation is -0.819%.

For the molecule `COc1cccc(OC(=O)c2ccc(F)cc2[N+](=O)[O-])c1`, the activation was -5.87%.

Consider `CN(C)c1ccc(NC(=O)c2ccc([N+](=O)[O-])cc2)c2ccccc12`, for which the activation was 2.25%.

On to `O=C(Nc1ccccc1)c1ccc2nc(Br)sc2c1`, for which the activation was -4.09%.

`O=C(Nc1ccccc1)/C(=C\c1ccco1)NC(=O)c1cccc(Cl)c1`: the activation is 0.512%.

`COc1ccc(/C=N/N2CCN(c3ccccn3)CC2)cc1`: the activation was 0.849%.

On to `O=C1N=C(N2CCN(c3ccc([N+](=O)[O-])cc3)CC2)S/C1=C/c1ccccc1`, for which the activation was -0.706%.

As for `COc1ccc(Br)cc1C(=O)NCC1COc2ccccc2O1` (stereo not drawn), the activation is 5.44% (active).

On to `Cc1ccc(Nc2cc(C)nc3nncn23)cc1`, for which the activation is -0.458%.

On to `Cc1cccc(-n2nc3c(c2NC(=O)CCC2CCCCC2)CS(=O)(=O)C3)c1C`, for which the activation was 5.19% (active).

For the molecule `COc1ccc(C(=O)NCCc2ccc(F)cc2)cc1[N+](=O)[O-]`, the activation is 0.474%.

For `CC(C)(C)C1(O)CC(=O)C(=O)NN1c1ccccc1` (stereo not drawn), the activation was -0.103%.

Take `O=C(NCCc1c[nH]c2ccccc12)c1cccs1`: the activation was -0.507%.

On to `Cc1nn(CC(=O)N(CC2CCCO2)C2CCS(=O)(=O)C2)c(C)c1[N+](=O)[O-]` (stereo not drawn), for which the activation is 0.461%.

Turning to `O=C(Nc1ccc(N2CCOCC2)cc1)c1ccc2nc(Nc3ccncc3)sc2c1`, the activation was 0.271%.

Regarding `Cc1ccc(S(=O)(=O)C2(C(=O)Nc3ccc([N+](=O)[O-])cn3)CC2)cc1`, the activation is 0.544%.

`CCOC(=O)C1=C(CC)OC(N)=C(C#N)C1c1ccc(C(F)(F)F)cc1` (stereo not drawn): the activation is 5.43% (active).

Consider `CC(=O)c1cccc(-c2nc(Nc3ccc(Oc4ccccc4)cc3)c3ncn(-c4ccsc4)c3n2)c1`, for which the activation is 5.34% (active).

As to `CC1=C(C(=O)OCc2ccc3c(c2)OCO3)C(c2ccc(Cl)c(Cl)c2)NC(=O)N1` (stereo not drawn), the activation was -0.562%.

As to `COCCn1cc(C(=O)N2CCCCCC2)c2c3ccccc3n(C)c2c1=O`, the activation was 0.412%.

For `CCC(=O)Nc1cc(C(=O)O)ccc1C`, the activation was 5.86% (active).

For the molecule `O=C(Nc1ccc(Cl)cc1F)c1ccc(SCC(=O)N2CCCCC2)c([N+](=O)[O-])c1`, the activation was 2.3%.

For the molecule `COc1ccc(C(=O)NNC(=O)c2ccccc2[N+](=O)[O-])cc1OC`, the activation was -0.216%.

In the case of `N#Cc1ccc(N2CCN(CCCNC(=O)Nc3ccccc3)CC2)cc1`, the activation is 5.03% (active).

For `COC(=O)c1cc(NC(=O)COc2ccc([N+](=O)[O-])cc2)cc(C(=O)OC)c1`, the activation was 5.49% (active).

Consider `FC(F)(F)c1ccc(Cn2cnc3c(NCc4cccc(C(F)(F)F)c4)nc(Nc4ccc(N5CCOCC5)cc4)nc32)cc1`, for which the activation was 5.04% (active).

Take `CCCOC(=O)C1=C(C)NC(=O)NC1c1ccc(Br)cc1` (stereo not drawn): the activation was 9.45% (active).

Regarding `COc1ccc(-c2noc(N3CCC(C(=O)NCCCN4CCN(C)CC4)CC3)n2)cc1`, the activation was 7.49% (active).

In the case of `N#CCCN1c2ccccc2Sc2ccc(C(F)(F)F)cc21`, the activation was 1.1%.

Consider `COc1cc([N+](=O)[O-])ccc1NC(=S)N1CCN(S(C)(=O)=O)CC1`, for which the activation was 0.0846%.

Take `CC(C(=O)NC1CCCC1)n1c2ccccc2c2cn[nH]c(=O)c21` (stereo not drawn): the activation was 0.687%.

As for `CCc1nc2ccccc2c2nn(CC(=O)NCCc3ccc(OC)c(OC)c3)c(=O)n12`, the activation was 0.488%.

On to `COc1ccc(C=O)cc1OCc1ccc(F)cc1`, for which the activation is 4.92% (active).

`CC(C)(C)OC(=O)N1CCC[C@H]1C(=O)c1cccnc1`: the activation was 0.241%.

For the molecule `CCSCCOC(=O)C1=C(C)NC2=C(C(=O)CC(c3cccs3)C2)C1c1cc(OC)c(O)c([N+](=O)[O-])c1` (stereo not drawn), the activation was 0.362%.

In the case of `CCOC(=O)COc1cccc2c(=O)n(CC(=O)Nc3cccc(Cl)c3)ccc12`, the activation was -0.932%.

Turning to `O=C1CCCC2=C1C(c1ccccc1[N+](=O)[O-])c1c([nH]c(=O)[nH]c1=O)N2` (stereo not drawn), the activation was -0.211%.

As to `O=C(Nc1cccc(Cl)c1)N(C1=NCCC1)c1ccc(Cl)cc1`, the activation is 0.148%.

For the molecule `O=C(CN1C(=O)COc2ccc(Cl)cc21)Nc1ccccc1F`, the activation is 0.859%.

In the case of `Cc1sc2nc(CN(C(=O)C3CC3)C3CCCC3)[nH]c(=O)c2c1C`, the activation is 0.605%.

For `Clc1ccccc1C1C=C(c2ccc(I)cc2)Nc2nnnn21` (stereo not drawn), the activation was 13.5% (active).

As for `COCCn1nnnc1C(c1cc2c(C)cc(C)cc2[nH]c1=O)N1CCCC(C)C1` (stereo not drawn), the activation is 0.229%.

Take `CCOC(=O)C1=C(C)OC(N)=C(C#N)C1c1ccc2c(c1)OCO2` (stereo not drawn): the activation was 0.198%.

`COc1cccc(-c2nc3nc(C)c(CCC(=O)NC4CCCC4)c(C)n3n2)c1`: the activation is 0.324%.

Turning to `CC(=O)N(CC(O)CO)c1c(I)c(C(=O)NCC(O)CO)c(I)c(C(=O)NCC(O)CO)c1I` (stereo not drawn), the activation is 0.874%.

On to `Cc1ccc(N2NC3(CCCCC3)NC2=S)cc1C`, for which the activation is 1.89%.

As for `C=CCSc1nc2c(c(=O)n1CC1CCCC1)C1(CCCC1)Cc1ccccc1-2`, the activation is 0.419%.

As for `CCOC(=O)c1c(-c2ccc(C)cc2)csc1NC(=O)CNCCCO`, the activation was 0.601%.

Regarding `CCc1nnc(NC(=O)CSc2nc(C)cc(C)n2)s1`, the activation was -1.16%.

As to `Cc1cc(Cl)ccc1OCc1nc(-c2ccccc2)no1`, the activation is 1.48%.

`Cc1ccc(S(=O)(=O)NCc2nc3nc(C)cc(C)n3n2)cc1`: the activation was 10.6% (active).

As to `O=C(NCCc1ccccc1)C(=O)NCCC1CCCCC1`, the activation was -1.51%.

As for `CCOC(=O)C1=CN(C)C=C(C(=O)OCC)C1c1ccc(OC)c(Br)c1`, the activation is -0.344%.

Consider `CCOc1ccccc1/C=C1/NC(=S)NC1=O`, for which the activation was 0.436%.

Regarding `O=C(Nc1cc(Oc2cccnc2)cc([N+](=O)[O-])c1)c1cc2nc(-c3ccc(F)cc3)cc(C(F)(F)F)n2n1`, the activation is 0.0201%.

`Cn1c(=O)c2cc(C(=O)NCCCN3CCCCCC3)sc2c2ccccc21`: the activation is 0.856%.

With `CC(C)(C)CN1CCC(Oc2cccc(C(=O)NCC3CC(=O)N(C4CC4)C3)c2)CC1` (stereo not drawn), the activation was -0.301%.

As to `CCC(C)(C)NC(=O)CN(C(=O)c1csnn1)c1cccc(C)c1C`, the activation was -1.04%.

Take `CC1(C)Oc2ccc(C(=O)N3CCOCC3)cc2N(CC(=O)Nc2ccccc2)C1=O`: the activation was -0.343%.

Regarding `Cc1csc(COc2ccc(C(=O)NCc3cccs3)cc2)n1`, the activation was -2.02%.

For the molecule `COCCn1c(C)cc(C(=O)CSc2nnc(-c3ccccc3)o2)c1C`, the activation is 9.35% (active).

As for `Cc1cccc(-n2nc3c(c2NC(=O)C2CCCC2)CS(=O)(=O)C3)c1C`, the activation was -1.12%.

For `O=[N+]([O-])c1cccc(COC2=NS(=O)(=O)c3ccccc32)c1`, the activation is 0.739%.

For the molecule `COc1ccc([N+](=O)[O-])cc1N1C(=O)c2ccc(-c3nc4ccccc4c(=O)o3)cc2C1=O`, the activation was 2.31%.

Turning to `C/C(CC(=O)Nc1cccc(F)c1)=N\NC(=O)c1cccc(C)c1`, the activation was 0.312%.

`CCCCc1ccc(NC(=O)CSc2nnc(C)s2)cc1`: the activation was 0.0157%.

As to `CCOc1ccc(C(=O)Nc2ccc3c4c(cccc24)CC3)cc1`, the activation is 0.563%.

Turning to `COc1ccc(-c2nnc(SCC(=O)Nc3ccc4c(c3)OCCO4)o2)cc1OC`, the activation is 0.0025%.

Turning to `Cc1ccc(NCC(=O)N/N=C\c2ccc(I)o2)cc1`, the activation is 5.65% (active).

For the molecule `Cc1cc2c(cc1C)NC(CC(=O)Nc1ccc(Cl)cc1Cl)C(=O)N2` (stereo not drawn), the activation was -1.58%.

In the case of `COc1ccc(C2C(C#N)=C(N)Oc3c2c(C)nn3-c2ccccc2)cc1` (stereo not drawn), the activation is 8.46% (active).
